Laboratory results as given in PubChem BioAssay (Tox21).
A number with no mark means an inactive call. Inconclusive results are not listed. Where a call stands in place of a potency, no number is given. Activity calls are given as the source filed them. Unless noted, calls come from the whole dose curve; as a rule, active = well fitted curve in the direction sought with a large enough effect in the repeat runs; inconclusive = weak or mixed curves; inactive = no such curve, though single readings can be large; an effect the other way counts as inactive or inconclusive.

Assays:
[1] = biological target: Luciferin 4-monooxygenase (Photinus pyralis) (UniProt P08659); experiment: qHTS assay to identify small molecule inhibitors of firefly luciferase (AID 1224835); note: nearly all actives have a fitted effect of over 25% in size; note: potency is the fitted concentration of half-maximal effect
Sequence of Luciferin 4-monooxygenase (Photinus pyralis) (P08659 whole entry, looked up): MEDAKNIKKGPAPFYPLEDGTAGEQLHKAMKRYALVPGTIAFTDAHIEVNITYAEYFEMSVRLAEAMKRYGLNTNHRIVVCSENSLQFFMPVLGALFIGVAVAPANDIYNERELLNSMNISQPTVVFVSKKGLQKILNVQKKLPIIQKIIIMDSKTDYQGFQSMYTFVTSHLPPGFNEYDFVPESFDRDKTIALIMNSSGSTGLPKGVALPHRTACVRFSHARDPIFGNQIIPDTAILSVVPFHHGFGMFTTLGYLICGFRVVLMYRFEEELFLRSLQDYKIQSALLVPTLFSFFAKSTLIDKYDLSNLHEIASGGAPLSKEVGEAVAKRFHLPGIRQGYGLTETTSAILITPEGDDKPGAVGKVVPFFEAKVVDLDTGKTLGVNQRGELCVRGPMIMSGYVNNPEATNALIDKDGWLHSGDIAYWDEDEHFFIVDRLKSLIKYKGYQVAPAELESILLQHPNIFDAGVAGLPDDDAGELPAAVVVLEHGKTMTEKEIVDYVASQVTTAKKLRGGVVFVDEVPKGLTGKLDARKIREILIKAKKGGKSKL
In short: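 Quantitative HTS format; KM concentrations of both substrates. Purified P. pyralis FLuc activity quantified from luminescence images.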

[2] = qHTS assay to identify small molecule agonists of the constitutive androstane receptor (CAR) signaling pathway - cell viability counter screen (AID 1224836); note: nearly all actives have a fitted effect of over 45% in size; note: potency is the fitted concentration of half-maximal effect
In short: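 Multiplexed viability check: HepG2-CYP2B6-hCAR cells, 15-point compound dosing, 0.75 uM PK11195 final, 23 h at 37 C, CellTiter-Fluor fluorescence.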

[3] = qHTS assay to identify small molecule antagonists of the estrogen related receptor signaling pathway with the pleiotropic PPARgamma coactivator (PGC) from Tox21 10K library - cell viability counter screen (AID 1224840; active = well fitted cell-killing curve with a large enough effect in the repeat runs, not every such curve was filed as active; note: nearly all actives have a fitted effect of over 40% in size)
In short: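 Following seeding of 2,000 PGC/ERR cells/well and 6 hours' incubation, test compounds were delivered in DMSO. The plates then sat 17.5 hours at 37 C before a fluorogenic live-cell protease reagent (CellTiter-Fluor) was read after 30 min.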

[4] = qHTS assay to identify small molecule agonists of the estrogen related receptor signaling pathway with the pleiotropic PPARgamma coactivator (PGC) from Tox21 10K library (AID 1224842); note: nearly all actives have a fitted effect of over 15% in size; note: potency is the fitted concentration of half-maximal effect
In short: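 PGC/ERR reporter cells (NTP line) were seeded 2,000 per well, rested 6 h at 37 C/5% CO2, then pin-dosed with compounds in DMSO for 18 h at 37 C; luciferase read by One-Glo luminescence after 30 min at room temperature.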

[5] = biological target: Thyrotropin receptor (Homo sapiens) (UniProt P16473); experiment: qHTS assay to identify small molecule agonists of the thyroid stimulating hormone receptor (TSHR) signaling pathway (AID 1224843; calls by dose curve; note: nearly all actives have a fitted effect of over 45% in size)
Sequence of Thyrotropin receptor (Homo sapiens) (P16473 whole entry, looked up): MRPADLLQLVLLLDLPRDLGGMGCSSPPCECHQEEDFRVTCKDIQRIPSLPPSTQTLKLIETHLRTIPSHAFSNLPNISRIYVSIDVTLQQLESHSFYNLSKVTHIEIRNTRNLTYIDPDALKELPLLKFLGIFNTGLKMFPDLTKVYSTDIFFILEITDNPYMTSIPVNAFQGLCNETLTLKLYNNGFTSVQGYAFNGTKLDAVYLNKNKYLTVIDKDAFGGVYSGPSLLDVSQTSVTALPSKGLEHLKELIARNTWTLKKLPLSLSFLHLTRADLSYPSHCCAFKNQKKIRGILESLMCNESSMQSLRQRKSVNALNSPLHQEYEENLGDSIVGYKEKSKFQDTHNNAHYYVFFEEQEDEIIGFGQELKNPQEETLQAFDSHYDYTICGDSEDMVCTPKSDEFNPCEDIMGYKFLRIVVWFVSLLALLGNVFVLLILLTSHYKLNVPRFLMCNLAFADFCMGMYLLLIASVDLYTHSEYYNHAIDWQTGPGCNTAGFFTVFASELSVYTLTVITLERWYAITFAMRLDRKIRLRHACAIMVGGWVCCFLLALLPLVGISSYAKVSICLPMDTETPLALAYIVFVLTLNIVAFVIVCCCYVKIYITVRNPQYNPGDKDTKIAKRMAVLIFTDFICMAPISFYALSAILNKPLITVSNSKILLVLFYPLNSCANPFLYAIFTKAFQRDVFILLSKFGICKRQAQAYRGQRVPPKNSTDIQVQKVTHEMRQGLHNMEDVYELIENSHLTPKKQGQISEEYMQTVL
In short: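 TSHR-expressing HEK293 cells (800 per well) were exposed to compounds for 30 min at room temperature. cAMP was then detected by HTRF competition with cAMP-d2 and anti-cAMP cryptate, read after 1 h at room temperature. Fifteen concentrations, triplicate.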

[6] = qHTS assay to identify small molecule agonists of the hypoxia (HIF-1) signaling pathway (AID 1224846; active = well fitted activation curve with a large enough effect in the signal ratio in the repeat runs, not every such curve was filed as active; the % refers to the signal ratio)
In short: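 A low-serum medium (0.5% dialyzed FBS) holding 2,000 HRE-bla ME-180 cells per well is preincubated for 5 hrs, dosed with compounds by pintool, and kept a further 17 hrs at 37C, 5% CO2 before CCF4-AM FRET detection of beta-lactamase.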

[7] = qHTS assay to identify small molecule agonists of H2AX - cell viability counter screen (AID 1224847; calls by dose curve; note: nearly all actives have a fitted effect of over 30% in size; note: potency is the fitted concentration of half-maximal effect)
In short: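 After overnight plating of 1000 CHO-K1 cells per well, a 15-concentration compound series was applied for 3 hr at 37C. Luminescence from CellTiter-Glo, read following 30 min at room temperature, reflected cell viability.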

[8] = qHTS assay to identify small molecule antagonists of the estrogen related receptor (ERR) signaling pathway from Tox21 library (AID 1224848); note: nearly all actives have a fitted effect of over 50% in size; note: potency is the fitted concentration of half-maximal effect
In short: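 Cells: ERR line, 2,000/well; 6 h preincubation 37 C/5% CO2. Cpd in DMSO via pin tool; 18 h, 37 C. ONE-Glo, 30 min RT, luminescence.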

[9] = qHTS assay to identify small molecule agonists of the estrogen related receptor (ERR) signaling pathway from Tox21 library (AID 1224849; calls by dose curve; note: nearly all actives have a fitted effect of over 15% in size); conditions: ERR reporter cell line, ONE-Glo luciferase, 18 h; at 92.4 µM (top of the series) unless noted
In short: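 Screening used an NTP-provided ERR luciferase cell line. Compounds in DMSO were added 6 h after seeding and left 18 h at 37 C before a 30 min ONE-Glo step and luminescence reading.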

[10] = qHTS RealTime-Glo MT Cell Viability Assay in HepG2 cells - 24 hour (AID 1224867); note: nearly all actives have a fitted effect of over 50% in size; note: potency is the fitted concentration of half-maximal effect
In short: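 HepG2 suspension premixed with RealTime-Glo reagents is plated at 600 cells per well and left 5 h at 37 C/5% CO2. Compounds in DMSO then go in, and bioluminescence reflecting viable cell number is recorded over 40 h.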

[11] = qHTS RealTime-Glo MT Cell Viability Assay in HEK293 cells - 32 hour (AID 1224868); note: nearly all actives have a fitted effect of over 50% in size; note: potency is the fitted concentration of half-maximal effect
In short: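 Reads taken at 0, 8, 16, 24, 32 and 40 h from the same wells. HEK293 cells (600/well) carried RealTime-Glo reagents from seeding, with compound added after a 5 h settle at 37 C.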

[12] = A CellTox Green Cytotoxicity Assay to monitor cytotoxicity in HEK293 cells - 0 hour (AID 1224869); note: nearly all actives have a fitted effect of over 50% in size
In short: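 Fluorescence intensity, read at 0, 8, 16, 24, 32 and 40 h of compound treatment, reflected dye binding to DNA of dead HEK293 cells; compounds (23 nL, DMSO) were added 5 h after plating cells with reagent.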

[13] = qHTS RealTime-Glo MT Cell Viability Assay in HepG2 cells - 40 hour (AID 1224870); note: nearly all actives have a fitted effect of over 50% in size; note: potency is the fitted concentration of half-maximal effect
In short: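 HepG2 cells mixed with RealTime-Glo MT reagents (NanoLuc plus cell-permeant prosubstrate) were seeded at 600 cells/well, incubated 5 h at 37 C/5% CO2, then pinned with compounds in DMSO; nonlytic luminescence tracked viability during 40 h treatment.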

[14] = qHTS assay to identify small molecule antagonists of the constitutive androstane receptor (CAR) signaling pathway - cell viability counter screen (AID 1224837); note: nearly all actives have a fitted effect of over 45% in size
In short: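 Counter screen run in HepG2-CYP2B6-hCAR cells: 4 hr settle, compound titration (15 concentrations) with 50 nM CITCO, 23 hr at 37 C/5% CO2, CellTiter-Fluor fluorescence.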

[15] = qHTS assay to identify small molecule agonists of H2AX (AID 1224845; active = well fitted activation curve with a large enough effect in the signal ratio in the repeat runs, not every such curve was filed as active; the % refers to the signal ratio)
In short: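 Wild-type CHO-K1 cells plated overnight, then exposed 3 hr at 37C to compounds at 15 concentrations (0.76% DMSO). Lysed, then HTRF anti-pH2AX(S139)-cryptate/anti-H2AX-d2 detection after 24 hr at room temperature; emissions 665 and 620 nm.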

[16] = biological target: Nuclear receptor subfamily 1 group I member 3 (Homo sapiens) (UniProt Q14994); experiment: qHTS assay to identify small molecule antagonists of the constitutive androstane receptor (CAR) signaling pathway (AID 1224838);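 note: HepG2 cells stably expressing hCAR with CYP2B6 luciferase reporter stimulated by CITCO; nearly all actives have a fitted effect of over 40% in size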
Sequence of Nuclear receptor subfamily 1 group I member 3 (Homo sapiens) (Q14994 whole entry, looked up): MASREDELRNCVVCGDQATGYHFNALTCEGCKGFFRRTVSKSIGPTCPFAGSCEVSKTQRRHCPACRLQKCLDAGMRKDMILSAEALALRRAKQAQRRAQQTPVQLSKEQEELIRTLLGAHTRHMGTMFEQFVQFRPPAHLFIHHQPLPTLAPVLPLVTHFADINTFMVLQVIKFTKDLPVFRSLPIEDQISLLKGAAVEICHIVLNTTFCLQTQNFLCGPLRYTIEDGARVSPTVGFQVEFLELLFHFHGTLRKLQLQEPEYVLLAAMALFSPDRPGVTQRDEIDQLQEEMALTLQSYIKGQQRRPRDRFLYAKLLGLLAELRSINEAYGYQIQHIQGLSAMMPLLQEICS
In short: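 Cell line: HepG2 double-stable for hCAR and CYP2B6-2.2kb reporter. Agonist: CITCO, 50 nM final. Compounds: 15 concentrations, 24 h, 37 C. Detection: ONE-Glo luminescence.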

[17] = biological target: Nuclear receptor subfamily 1 group I member 3 (Homo sapiens) (UniProt Q14994); experiment: qHTS assay to identify small molecule agonists of the constitutive androstane receptor (CAR) signaling pathway (AID 1224839);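 note: HepG2 cells stably carrying human CAR and a CYP2B6 luciferase reporter; nearly all actives have a fitted effect of over 15% in size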
In short: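 Using human hepatoma HepG2 cells engineered with hCAR and a CYP2B6-2.2kb reporter, 15-concentration compound series were incubated 24 h alongside PK11195 at 0.75 uM final, with luminescence quantified afterwards.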

[18] = qHTS assay to identify small molecule agonists of the hypoxia (HIF-1) signaling pathway - cell viability counter screen (AID 1224844; calls by dose curve; note: nearly all actives have a fitted effect of over 50% in size)
In short: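 Cells (HRE-bla ME-180, 2,000 per well) sat 5 hrs at 37C, got compound for 17 hrs, were read for CCF4-AM FRET, and were finally lysed with CellTiter-Glo for a 30 min room-temperature luminescence read.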

[19] = qHTS assay to identify small molecule antagonists of the estrogen related receptor signaling pathway with the pleiotropic PPARgamma coactivator (PGC) from Tox21 10K library (AID 1224841; call rule not given here)
In short: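 qHTS antagonist format: PGC/ERR cells, 2k/well, compound in DMSO by pin transfer after 6 h attachment, 18 h treatment at 37 C, One-Glo luminescence read at 30 min.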

| Structure (SMILES) | Potency [1] | Potency [2] | Potency [3] | Potency [4] | Potency [5] | outcome [6] | Potency [7] | Potency [8] | activity change, positive = activation [9] | Potency [10] | Potency [11] | Potency [12] | Potency [13] | Potency [14] | Potency [15] | Potency [16] | Potency [17] | Potency [18] | Potency [19] |
| --- | --- | --- | --- | --- | --- | --- | --- | --- | --- | --- | --- | --- | --- | --- | --- | --- | --- | --- | --- |
| COC(=O)Nc1nc2ccc(C(=O)c3cccs3)cc2[nH]1 | 15.5 µM (active) | 11.9 µM (active) | inactive | 3.35 µM (active) | inactive | inactive | inactive | inactive | -4.13% [at 42.5 µM] | inactive | 0.169 µM (active) | inactive | inactive |  |  |  |  |  |  |
| CC[C@H](NC(=O)c1cc(F)ccc1NS(=O)(=O)c1cccc2cccnc12)c1ccccc1 | inactive | inactive |  | inactive | inactive |  | inactive | 32.5 µM (active) | -48.4% | 52 µM (active) | inactive | inactive | 52 µM (active) | inactive | inactive |  |  |  |  |
| Cc1cc(C(=C2C=CC(=Nc3ccc(S(=O)(=O)O)cc3S(=O)(=O)O)C=C2)c2ccc(Nc3ccc(S(=O)(=O)O)cc3)cc2)ccc1N |  | inactive | inactive |  |  | inactive | inactive |  |  | inactive | inactive | inactive | inactive | inactive |  | inactive | inactive | inactive |  |
| CC(C)C(=O)O |  | inactive | inactive |  |  | inactive | inactive |  |  | inactive | inactive | inactive | inactive | inactive | inactive | inactive | inactive | inactive |  |
| CCOc1cc(N)c(Cl)cc1C(=O)NCC1CN(Cc2ccc(F)cc2)CCO1 (stereo not given) |  | inactive | inactive |  | inactive | inactive | inactive |  |  |  | 16.9 µM (active) | inactive | inactive | inactive |  |  |  |  |  |
| O=C1OCCN1/N=C/c1ccc([N+](=O)[O-])o1 |  |  | inactive |  | inactive | inactive | inactive |  |  | inactive | inactive | inactive | inactive |  |  | inactive | inactive | inactive |  |
| O=C(CCC1CCN(Cc2ccccc2)CC1)c1ccc2c(c1)NCCCC2 | inactive | inactive | inactive | inactive | inactive | inactive | inactive | 18.8 µM (active) | -36% [at 42.5 µM] | inactive | 8.49 µM (active) | inactive | inactive | inactive | inactive |  |  | inactive | 18.8 µM (active) |
| Nc1ccc(S(=O)(=O)O)c(N)c1 | inactive | inactive | inactive | inactive | inactive | inactive | inactive | inactive | 1.48% | inactive | inactive | inactive | inactive | inactive |  |  |  | inactive |  |
| Nc1nccs1 | inactive |  | inactive |  |  | inactive | inactive |  |  | inactive | inactive | inactive | inactive | inactive | inactive |  |  | inactive |  |
| CCC(=O)Oc1ccc(/C(CC)=C(\CC)c2ccc(OC(=O)CC)cc2)cc1 | inactive | inactive | inactive | inactive | inactive |  | inactive | 27.3 µM (active) | -47.8% | inactive | 17.4 µM (active) | inactive | inactive | inactive | inactive |  |  |  |  |
| Fc1ccccc1[C@@H](F)COC1CCC(Nc2ncnc3[nH]ncc23)CC1 (stereo not given in full) | inactive |  |  |  | inactive | inactive | 101 µM (active) |  |  | inactive | 21.9 µM (active) | inactive | inactive |  | inactive |  | inactive | inactive |  |
| CCOCCn1c(C2CCN(CCc3ccc(C(C)(C)C(=O)O)cc3)CC2)nc2ccccc21 | inactive | inactive | inactive |  | inactive | inactive | inactive |  |  | inactive | inactive | inactive | inactive | inactive | inactive |  |  | inactive |  |
| COc1ccc(CCC(=O)c2c(O)cc(O[C@@H]3O[C@H](CO)[C@@H](O)[C@H](O)[C@H]3O[C@@H]3O[C@@H](C)[C@H](O)[C@@H](O)[C@H]3O)cc2O)cc1O |  | inactive | inactive | inactive | inactive | inactive | inactive | inactive | 1.69% | inactive | inactive |  | inactive | inactive |  |  |  | inactive |  |
